Measured values reported in PubChem BioAssay (Tox21).
Inconclusive results are not listed. A call without a number means that no potency is given here. Activity calls are given as the source filed them. The call rests on the fitted dose curve.

The molecules below were run against 5-hydroxytryptamine receptor 2A (Homo sapiens) (UniProt P28223) (assay: 5-hydroxytryptamine receptor 2A (HTR2A) small molecule antagonists, cell-based qHTS assay (AID 1963586; further: nearly all actives have a fitted effect of over 45% in size)). Details: HTR2A-CHO cells, DOI-induced calcium flux, fluorescence; series mostly up to 61.5 µM.
Sequence of 5-hydroxytryptamine receptor 2A (Homo sapiens) (P28223 whole entry, looked up): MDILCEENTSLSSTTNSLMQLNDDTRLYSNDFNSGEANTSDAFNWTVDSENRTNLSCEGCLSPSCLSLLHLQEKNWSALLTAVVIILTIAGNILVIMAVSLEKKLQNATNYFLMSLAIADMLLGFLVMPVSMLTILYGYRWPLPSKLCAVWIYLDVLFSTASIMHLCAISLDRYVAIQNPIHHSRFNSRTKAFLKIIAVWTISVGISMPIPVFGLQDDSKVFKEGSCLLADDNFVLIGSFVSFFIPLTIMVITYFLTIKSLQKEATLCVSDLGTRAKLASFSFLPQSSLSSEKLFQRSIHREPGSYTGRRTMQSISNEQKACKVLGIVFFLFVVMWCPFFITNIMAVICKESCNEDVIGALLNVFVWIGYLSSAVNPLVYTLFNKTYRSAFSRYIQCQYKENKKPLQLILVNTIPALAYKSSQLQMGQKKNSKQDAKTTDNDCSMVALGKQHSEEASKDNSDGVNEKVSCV
Source text: National Center for Advancing Translational Sciences [NCATS]
Division of Preclinical Innovation [DPI]
U.S. Environmental Protection Agency [EPA]
National Institutes of Environmental Health Sciences [NIEHS]
National Toxicology Program [NTP]
U.S. Food and Drug Administration [FDA]
The HTR2A receptor is a subtype of the 5-HT2 receptor that belongs to the serotonin receptor family and is a G protein-coupled receptor (GPCR). The HTR2A-CHO cell line stably expressing human 5-hydroxytryptamine receptor 2A (HTR2A) can be used for screening antagonists of interactions between 5-HT2 and its ligands. The HTR2A-CHO calcium flux assay is a homogeneous fluorescence-based assay for detecting the intracellular calcium level using FDSS kinetic plate reader system.
Tox21 Assay Protocol Summary:
HTR2A-CHO cells were dispensed at 2000 cells/3uL/well in 1536-well black-clear bottom plates using a Multidrop Dispenser. After the assay plates were incubated at a 37 C/5% CO2 incubator for 18 h, 3 uL of Dye Loading Buffer was transferred to the assay plate by a Flying Reagent Dispenser. The assay plates were incubated at 37 C for 1h. For antagonist mode, 23 nL of compounds dissolved in DMSO, positive controls or DMSO only was transferred to the assay plate by a pin tool. After 5 min incubation at room temperature, 1.5 uL of 4-Iodo-2,5-dimethoxy-alpha-methylbenzeneethanamine hydrochloride (DOI) at 4nM was added to each well. The fluorescence intensity in the plates was measured using FDSS 7000EX kinetic plate reader for 3 min at 1 sec intervals.
Potency means the concentration at half of the fitted maximal effect.

| Structure (SMILES) | Potency | activity, negative = inhibition |
| --- | --- | --- |
| COc1cc(Cl)c(OC)cc1N | inactive |  |
| C(=C(c1ccccc1)c1ccccc1)c1ccccc1 | inactive |  |
| CCCCCCCCCCCCCCCCCCNC(=O)OC1CCN(C(=O)OC[C@H](COC(=O)N(Cc2cccc[n+]2CC)C(=O)c2ccccc2OC)OC)CC1 | inactive |  |
| CC(C)COC(=O)CC(C(=O)OCC(C)C)S(=O)(=O)O (stereo not given) | inactive |  |
| O=C(OCC(O)CO)c1ccccc1Nc1ccnc2cc(Cl)ccc12 (stereo not given) | inactive |  |
| Cc1c(C(=O)NN2CCCCC2)nn(-c2ccc(Cl)cc2Cl)c1-c1ccc(Cl)cc1 | inactive |  |
| CC(=O)/C(C)=C/C1C(C)=CCCC1(C)C (stereo not given) | inactive |  |
| CN1CC[C@H](c2c(O)cc(O)c3c(=O)cc(-c4ccccc4Cl)oc23)[C@H](O)C1 | inactive |  |
| N[C@@H](CCC(=O)N[C@@H](CS)C(=O)NCC(=O)O)C(=O)O |  | -1.78% [at 12.7 µM] (inactive) |
| O=C(Nc1ccccc1)c1cc(Cl)ccc1O | inactive |  |
| CCc1ccc2c(c1)C(=O)c1ccccc1C2=O | inactive |  |
| Cc1cc(Nc2ccc(O)cc2)ccc1N | inactive |  |
| CC(=O)Nc1ccccc1O | inactive |  |
| CC(C)c1ccc2cc(C(C)C)ccc2c1 | inactive |  |
| c1cc(CCCc2ccncc2)ccn1 | inactive |  |
| CN(C)C(=O)Nc1ccccc1 | inactive |  |
| CC(C)CC(C)(C)C | inactive |  |
| COc1ccc(/C=C/c2cc(OC)cc(=O)o2)cc1 | 9.64 µM (active) |  |
| CCOC(C)OCC | inactive |  |
| CCCCC(CC)CNC(=O)CC(C)OC(=O)CCC(=O)O (stereo not given) | inactive |  |

| Structure (SMILES) | Potency | activity, negative = inhibition |
| --- | --- | --- |
| C[N+]1(C)CCC(OC(=O)C(O)(c2ccccc2)C2CCCC2)C1 (stereo not given) | inactive |  |
| CCC(Cl)C(Cl)C(Cl)CC(Cl)C(Cl)C(C)Cl (stereo not given) | inactive |  |
| O=[N+]([O-])c1cc(N(CCO)CCO)ccc1NCCO | inactive |  |
| CC(C)(C)c1ccc(N)cc1 | inactive |  |
| O=C1CCC/C=C\CCCCCCCCCC1 | inactive |  |
| CC[N+](C)(CC)CCOC(=O)C1c2ccccc2Oc2ccccc21 | inactive |  |
| COC(=O)c1ccc(C(=O)OC)c(C(=O)OC)c1 | inactive |  |
| CC1(C)C(=O)N(Cl)C(=O)N1Br | inactive |  |
| CCCC(=O)O[C@]1(C(=O)COC(=O)CC)CC[C@H]2[C@@H]3CCC4=CC(=O)CC[C@]4(C)[C@H]3[C@@H](O)C[C@@]21C |  | -43.5% [at 12.7 µM] (inactive) |
| Cc1cc([N+](=O)[O-])ccc1N | inactive |  |
| CC(CCO)CCCC(C)(C)O (stereo not given) | inactive |  |
| Clc1cccc(C(c2ccc3nc[nH]c3c2)n2ccnc2)c1 (stereo not given) | inactive |  |
| CC/C=C\C/C=C\C/C=C\CCCCCCCC(=O)OC | inactive |  |
| CC(C)(C)CC(C)(C)c1ccc(O)c(Cc2ccc(Cl)cc2Cl)c1 | inactive |  |
| Oc1ccc2ccccc2c1 | inactive |  |
| CC(CN(CCN(CC(C)OCCO)CC(C)OCCO)CC(C)OCCO)OCCO (stereo not given) | inactive |  |
| CN1CCN(CCC(=O)N2c3ccccc3Sc3ccc(C(F)(F)F)cc32)CC1 | 4.1 µM (active) |  |
| CCC(=O)OCCC(C)CCC=C(C)C (stereo not given) | inactive |  |
| C=CC(=O)OCCOc1ccccc1 | inactive |  |
| CCCCOCC(C)OCC(C)O (stereo not given) | inactive |  |
